# Reference: PubChem BioAssay AID588458 (Sanford-Burnham Center for Chemical Genomics, 2011)
# “And” between values parts separate entries of the source, which are not always exact repeats. Identical values can stand only once. In all, about 360,000 compounds went through this assay and about 3,000 (0.83%) were called active. This excerpt belongs to a sample that is enriched for actives. Unmarked numbers belong to inactive results. Rule as the data show it: active = inhibition above about 50%; inactive = the rest.
# Target: DNA (cytosine-5)-methyltransferase 1 (Homo sapiens) (UniProt P26358)
# Sequence (P26358 504-1616 limits assumed): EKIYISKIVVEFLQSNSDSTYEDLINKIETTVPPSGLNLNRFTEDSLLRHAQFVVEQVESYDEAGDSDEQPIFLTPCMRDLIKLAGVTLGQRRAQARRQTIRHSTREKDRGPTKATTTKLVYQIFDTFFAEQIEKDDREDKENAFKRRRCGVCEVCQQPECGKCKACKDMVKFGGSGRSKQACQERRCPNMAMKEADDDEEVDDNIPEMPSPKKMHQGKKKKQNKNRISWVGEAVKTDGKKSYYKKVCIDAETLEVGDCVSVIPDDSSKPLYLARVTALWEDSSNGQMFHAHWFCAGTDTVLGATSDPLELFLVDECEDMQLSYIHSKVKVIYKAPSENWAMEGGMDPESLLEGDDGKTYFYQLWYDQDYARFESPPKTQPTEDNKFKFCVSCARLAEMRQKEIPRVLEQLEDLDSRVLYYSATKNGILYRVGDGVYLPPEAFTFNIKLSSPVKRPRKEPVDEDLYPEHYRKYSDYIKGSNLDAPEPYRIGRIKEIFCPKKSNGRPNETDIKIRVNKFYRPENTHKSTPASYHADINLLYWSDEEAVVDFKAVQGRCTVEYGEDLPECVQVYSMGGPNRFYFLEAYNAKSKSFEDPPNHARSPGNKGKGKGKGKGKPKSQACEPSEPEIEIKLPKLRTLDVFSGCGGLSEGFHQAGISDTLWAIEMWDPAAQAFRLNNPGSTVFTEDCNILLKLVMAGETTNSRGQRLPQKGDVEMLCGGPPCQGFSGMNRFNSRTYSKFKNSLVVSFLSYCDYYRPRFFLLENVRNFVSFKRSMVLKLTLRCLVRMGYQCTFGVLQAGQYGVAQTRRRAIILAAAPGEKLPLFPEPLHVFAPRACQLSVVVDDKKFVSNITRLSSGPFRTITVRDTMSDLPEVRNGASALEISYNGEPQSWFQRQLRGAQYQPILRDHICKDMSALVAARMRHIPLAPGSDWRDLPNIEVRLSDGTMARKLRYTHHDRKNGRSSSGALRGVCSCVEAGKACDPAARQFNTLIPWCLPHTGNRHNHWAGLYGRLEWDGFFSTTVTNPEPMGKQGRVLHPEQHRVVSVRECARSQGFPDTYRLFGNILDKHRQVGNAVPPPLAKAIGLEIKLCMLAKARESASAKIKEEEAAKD
# Assay: human DNMT1 methyltransferase inhibitors, primary screen, biochemical, molecular beacon, fluorescence, HinP1I cleavage, uHTS (AID 588458)
# Settings: at 10 µM, stronger effect = higher value
row,Structure (SMILES),inhibition (reported as % activation of signal)
1,Cc1c(C(=O)O)cccc1-n1c(C)cc(/C=C2\C(=O)NC(=O)N(c3ccc4c(c3)OCO4)C2=O)c1C,86.2% (active)
2,Oc1ccc2c3c1OC1[C@H](O)CC[C@@]4(O)[C@@H](C2)N(CC2CC2)CC[C@]314 (stereo not given in full),3.17% and 0.16%
3,Cc1cc(-c2ccc(N)c(C)c2)ccc1N,-7.86%
4,Cc1ccnc(-n2c(C)cc(/C=C3\C(=O)NC(=S)N(C)C3=O)c2C)c1,5.36%
5,Cc1cc(/C=C2/C(=O)NC(=O)N(Cc3ccco3)C2=O)c(C)n1-c1ccc(C(=O)O)cc1,51.8% (active)
6,CCN1CCN(C(=O)Cc2coc3cc(C)cc(C)c23)CC1,2.55%
7,CCOC(=O)c1c(-c2ccccc2)oc2ccc(OC(=O)N(C)C)cc12,-3%
8,Cc1ccc(-n2c(C)cc(/C=C3\C(=O)NC(=O)N(C)C3=O)c2C)cc1C,29.9%
9,Cc1cc(C)cc(NC(=S)NC2CC3CCCC(C2)N3Cc2cccs2)c1 (stereo not given),-3.24%
10,CC(=NC1CCN(Cc2ccccc2)CC1)c1c(O)n(C)c(=O)n(C)c1=O,2.93%
11,CC1CNCCN1c1ccc(Cl)cc1 (stereo not given),-33.5%
12,O=C1C2(Cl)C3(Cl)C4(Cl)C(Cl)(Cl)C5(Cl)C3(Cl)C1(Cl)C5(Cl)C24Cl (stereo not given),-6.15%
13,CCOC(=O)C(O)(c1ccc(N=Cc2ccccc2O)c(C)c1)C(F)(F)F (stereo not given),0.86%
14,N#CC1=C(N)Oc2c(c(=O)oc3ccccc23)C1c1ccccc1OC(=O)c1cccs1 (stereo not given),0.68%
15,COc1ccc(N2C(=O)/C(=C/c3ccco3)C(=O)NC2=S)cc1,97.9% (active)
16,COC(=O)C(O)(c1ccc(NC(=O)c2ccco2)c(OC)c1)C(F)(F)F (stereo not given),2.7%
17,Cc1cc(C=C2C(=O)NC(=O)NC2=O)c(C)n1-c1ccncc1,5.18%
18,O=C1NC(=O)N(Cc2ccco2)C(=O)/C1=C\c1cccn1CCOc1ccccc1,52.4% (active)
19,O=C1NC(=O)N(Cc2ccco2)C(=O)/C1=C\c1ccc(-c2ccc(F)cc2)o1,79.9% (active)
20,CC1=C(C(=O)Nc2ccccc2)SCCO1,87.4% (active)
21,COc1cc(C(=O)N2Cc3ccc(Br)cc3-n3nncc3C2)cc(OC)c1OC,3.06%
22,COc1ccc(NC(=O)N2Cc3ccccc3-n3nncc3C2)cc1,7.01%
23,CC(C)n1c(=O)c(C=Nc2ccc(Br)cc2)c(O)n(Cc2ccco2)c1=O,3.48%
24,CC1=C(C(=O)Nc2ccccc2)S(=O)(=O)CCO1,2.83%
25,COC(=O)C1=C(c2c(C)noc2C)C[C@@H]2CC[C@H]1N2C(=O)NCc1ccc2c(c1)OCO2,2.7%
26,COC(=O)C1=C(c2ccc(OCc3ccccc3)cc2)C[C@@H]2CC[C@H]1N2C(=O)NCc1ccc(Cl)cc1,-11.6%
27,Fc1ccc(C2N3CCCN23)cc1 (stereo not given),0.57%
28,CC12CCC3C(CCC4CC(=O)CCC43C)C1CC(=NO)C2=O (stereo not given),0.34%
29,O=P(OC1=CCCCC1)(c1ccccc1)c1ccccc1,-0.46%
30,Cc1ccc(-c2nc3ccccc3c(=O)n2-c2ccc(Br)cn2)cc1,-0.14%
